# According to PubChem BioAssay AID2113 (National Center for Advancing Translational Sciences (NCATS), 2009):
# “And” between values parts separate entries of the source, which are not always exact repeats. Equal values may be shown once. Records with an inconclusive call do not appear. Entries that show only a call come without a potency. The source made the active and inactive calls. Calls follow the shape of the dose curve; as a rule, active = well fitted curve in either direction with a large enough effect; inconclusive = small, poorly fitted or top-dose-only effect; inactive = no such curve, though single readings can be large or run the other way.
# Target: Lysosomal alpha-glucosidase (Homo sapiens) (UniProt P10253)
# Test: Confirmation of Inhibitors and Activators of Human alpha-Glucosidase From Spleen Homogenate;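 as to potency: fluorescence of 4-methylumbelliferone released from a fluorogenic glucopyranoside substrate at pH 5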
# Conditions: alpha-glucosidase enzyme activity; series mostly up to 60.5 µM
# In short: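 Fluorogenic assay using human spleen homogenate (1 ug) as enzyme source with 1 mM 4-methylumbelliferyl-alpha-D-glucopyranoside, pH 5.0 citrate buffer, 40 min at 37 C. 4-MU read (Ex 365/Em 440) after NaOH/glycine stop; AC50 from Hill fits.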
# Potency is read from the fitted curve at half-maximal effect.
row,Compound,Potency
1,Cc1ccc(-c2nc(-c3cc4ccccc4oc3=O)sc2C)cc1,inactive
2,COc1ccc(C(=O)NC2(C(F)(F)F)C(=O)Nc3c2c(=O)[nH]c(=O)n3CCc2ccc(OC)c(OC)c2)cc1 (stereo not given),inactive
3,CCCN1CNc2c(c(=O)[nH]c(=S)n2CCc2ccccc2)C1,inactive
4,COc1ccc(CCn2c3c(c(=O)[nH]c2=S)CN(Cc2ccccc2)CN3)cc1OC,11.2 µM (active)
5,COc1ccc(/C=C/c2nnc(NC(=O)CSc3ccc(Cl)cc3)s2)cc1,inactive
6,CCCN1CNc2c(c(=O)[nH]c(=S)n2CCC(C)(C)C)C1,inactive
7,COC(=O)CSc1cc([N+](=O)[O-])ccc1NC(=O)OC,inactive
8,CCCN1CNc2c(c(=O)[nH]c(=S)n2CCc2cccc(C)c2)C1,35.5 µM (active)
9,O=S(=O)(c1cccnc1)N1CCOCC1,inactive
10,CC(=O)c1ccc(N2CCN(S(=O)(=O)c3ccc(N4CCCC4=O)cc3)CC2)cc1,inactive
11,CC(=O)c1ccc(N2CCN(S(=O)(=O)c3ccc4c(c3)oc(=O)n4C)CC2)cc1,inactive
12,Clc1ncc(C#Cc2ccccc2)c2ncncc12,inactive
13,CCN(CC)S(=O)(=O)c1ccc2c(c1)-c1cc(S(=O)(=O)N(CC)CC)ccc1C2=NNC(N)=S,inactive
14,CCCN1CNc2c(c(=O)[nH]c(=O)n2CCc2ccc(OC)c(OC)c2)C1,17.8 µM (active)
15,NC(=S)NN=C1c2cc(S(=O)(=O)N3CCOCC3)ccc2-c2ccc(S(=O)(=O)N3CCOCC3)cc21,inactive
16,CC1CC(C)CN(CC(=O)N2c3ccccc3CCc3ccccc32)C1 (stereo not given),inactive
17,CC(C)NCC(O)COc1cccc2[nH]ccc12 (stereo not given),inactive
18,Cc1ccc(S(=O)(=O)N2CCN(CC(=O)N/N=C\c3ccccn3)CC2)cc1,inactive

row,Compound,Potency
1,O=C1Cc2cc(S(=O)(=O)N3CCN(c4ccc(Br)cc4)CC3)ccc2N1,inactive
2,Cn1c(=O)c2c(nc(NCc3ccc4c(c3)OCO4)n2Cc2ccc(F)cc2)n(C)c1=O,inactive
3,Cc1ccc(N2CCN(S(=O)(=O)c3ccc4c(c3)CC(=O)N4)CC2)cc1,inactive
4,CCCN1CNc2c(c(=O)[nH]c(=S)n2CCc2ccc(OCC)c(OCC)c2)C1,25.1 µM (active)
5,Cc1c(C#N)c(N)nc2c3c(sc12)NC(=O)CC3c1ccc(Cl)cc1 (stereo not given),inactive
6,CC(=O)Nc1ccc(S(=O)(=O)N2CCN(c3ccc(C(C)=O)cc3)CC2)cc1,inactive
7,O=S(=O)(c1ccc2nc(-c3ccco3)c(-c3ccco3)nc2c1)N1CCOCC1,inactive
8,N#Cc1ccc(S(=O)(=O)N2CCOCC2)cc1,inactive
9,O=C(NCCCN1CCOCC1)c1cccs1,inactive
10,COc1ccc(Cc2nnc(NC(=O)CSc3ccc(Cl)cc3)s2)cc1,inactive
11,Cn1c2c(c(=O)n(C)c1=O)CN(CCCN1CCOCC1)CN2,inactive
12,CN(CCO)S(=O)(=O)c1ccc2c(c1)C(=NNC(N)=O)c1cc(S(=O)(=O)N(C)CCO)ccc1-2,inactive
13,CCCN1CNc2c(c(=O)[nH]c(=S)n2CCc2cccc(OC)c2)C1,15.8 µM (active)
14,CCCN1CNc2c(c(=O)[nH]c(=S)n2CCc2cccc(OC)c2OC)C1,15.8 µM (active)
15,CC(=O)c1ccc(N2CCN(S(=O)(=O)c3ccc4c(c3)C(=O)OC4)CC2)cc1,inactive
16,CCCN1CNc2c(c(=O)[nH]c(=S)n2CCc2ccc(OC)c(OC)c2)C1,11.2 µM (active) and 15.8 µM (active)
17,O=c1cc(-c2ccccc2)[nH]c2[nH]n(-c3ccccc3)c(=O)c12,inactive
